Measured values as given in ChEMBL document CHEMBL3988442, “University of Dundee, Small-Polar-MMV Screening Library” (2021).
Hit rate of the full screen: of about 48,000 compounds, about 13,000 (27%) showed an effect of 50% or more. The list shows a part of the results.

Tested on: Wolbachia pipientis
Assay: Anti-Wolbachia Cell-Based Screen
Format: functional
Design: scale not given: in the data most compounds retested in dose-response had high values
Details: 5 µM

SMILES	Percent Effect [%]
Cc1nc(CN(C)S(=O)(=O)c2ccccc2C(F)(F)F)no1	2.399
Cc1nn(C)c(C)c1C1CCCN1Cc1nc(-c2ccco2)oc1C (stereo not given)	-2.901
CO[C@H]1CN(Cc2cccc(C#N)c2)[C@@H]2COC[C@H]12.O=C(O)C(F)(F)F	-6.68
Cc1cnn(CC2CCCN2Cc2nnc(C3CC3)o2)c1 (stereo not given)	113.6
CC(C)(C)NC(=O)C1CSCN1S(=O)(=O)c1cccc(F)c1 (stereo not given)	1.077
CCn1cnnc1CNC(=O)NCC(c1cccs1)N1CCCC1 (stereo not given)	-4.375
Cc1noc(C)c1S(=O)(=O)N1CCC(Oc2ccccn2)CC1	2.267
CNC(=O)COC(=O)c1cccc(-n2ccc(C(F)(F)F)n2)c1	-11.26
COCCC1(CO)CCCN(C(=O)c2cccnc2OC)C1 (stereo not given)	-0.7359
CNc1nc(C)cc(N2CCC(C(=O)O)(n3ccc(C(C)C)n3)CC2)n1	-25.68
Cc1ccc(-c2cc(N)c(=O)n(CC(=O)NC3CCCCC3)n2)s1	-5.352
Cc1n[nH]cc1CNC(C)c1cccc(N2CCCC2=O)c1.Cl (stereo not given)	3.207
NC(=O)c1cnn2c1NCC(CNCCc1ccco1)C2 (stereo not given)	-4.106
CCC(C)(C)NC(=O)COC(=O)c1cc(C)ccc1NC(=O)N(C)C	-1.36
Cc1cc(C)c2[nH]c(CN3CCCC(N4CCOCC4)C3)cc(=O)c2c1 (stereo not given)	0.1169
CCCC(=O)NCC(=O)NC1CC(C)(C)Cc2oc(C)cc21 (stereo not given)	-3.424
CNC(=O)c1cccnc1N1CCN(C/C=C/c2ccccc2)CC1	6.453
Cc1cccnc1CSCCCNS(C)(=O)=O	-17.43
CC(C)c1cc(C(=O)N2CCC3(CCc4ccccc4C(=O)N3)C2)no1 (stereo not given)	122.1
O=C(NCC1(O)CCCCC1)c1coc(COc2cccc(F)c2)n1	-6.674
CC(NC(=O)Cn1cccn1)c1cccnc1 (stereo not given)	-3.155
COCC(NC(=O)NCc1sccc1C)c1ccco1 (stereo not given)	-5.912
CCc1nnc(SC2CCN(c3ccccc3F)C2=O)n1C (stereo not given)	-9.884
CC(C)NC(=O)N1CCC(n2ccc(C(F)(F)F)n2)CC1	-15.91
O=C(Cc1ccon1)NC1CC2(CCC2)Oc2ccccc21 (stereo not given)	0.8032
Cn1ccnc1COc1ccc(CN2CCC(C(N)=O)CC2)cc1	122.5
O=C(O)C(F)(F)F.O=S(=O)(C1CC1)N1Cc2[nH]nc(COCC3CC3)c2C1	-8.849

SMILES	Percent Effect [%]
CN(CC(=O)N(C)C)Cc1ccc(C#N)cc1F	-6.679
Cc1cc(Nc2ccc3c(c2)CC(=O)N3)nc(C2CC2)n1	-4.534
COc1cc(NCc2ncc[nH]2)ccc1Br	2.622
CCc1nc(C)c(C2CC(=O)Nc3c2c(C(C)(C)C)nn3C)[nH]1 (stereo not given)	-1.206
Cc1ccccc1C(=O)N1CCOC(c2ncc(CN(C)C)[nH]2)C1 (stereo not given)	53.49
CCn1c(N)nc2cc(C(=O)N3CCN(c4ccncc4)CC3)cnc21	-2.234
Cc1nn(C(=O)c2cccnc2)c(C)c1C	108.2
CC(=O)N1CCC(C(=O)Nc2nnc(C(F)(F)F)[nH]2)CC1	-2.768
O=C(Cn1cc(C(=O)O)ccc1=O)Nc1cc(F)ccc1F	-7.497
CC(=O)N1CCn2c(-c3ccccc3)cnc2C12CCNCC2.O=C(O)C(F)(F)F.O=C(O)C(F)(F)F	-11.86
CCCn1ncc2c(C(=O)Nc3cnn(CC)c3C)cc(C3CC3)nc21	3.978
CS(=O)(=O)N1CCC2(CCN(C(=O)c3cccs3)CC2)CC1	95.21
CCCc1nc(C)c(C(=O)NC2CCN(c3ncccn3)CC2)s1	-4.746
Cc1cc(C)nc(N2CC=C[C@H]2C(=O)NCc2ccc3c(c2)OCO3)n1	114.7
O=C(c1ccc(O)c(Cl)c1)N(Cc1ccncc1)C1CC1	5.687
CC(C)(C)CN1CCC(c2nccnc2Nc2cnccn2)CC1	104.1
Cc1nc(NS(=O)(=O)c2ccc(C)c(Br)c2)no1	-20.05
Cc1cc(CN2CCCC(Cn3cncn3)C2)on1 (stereo not given)	123.2
CN1CCN(Cc2cnn(-c3ccccc3Cl)c2)[C@H]2CS(=O)(=O)C[C@H]21	2.085
COc1ccc(NC(=O)CCSc2ccc3nncn3n2)c(OC)c1	100.6
O=S(=O)(Nc1cn[nH]c1)c1ccc(Br)c(F)c1	-16.59
CCN(Cc1noc(C(C)C)n1)Cc1ccc(C#N)cc1F	13.78
COCC(=O)N1CCc2ccc(=O)n(CC3CC3)c2CC1	104.1
N#Cc1ccsc1C(=O)N1CCCN(Cc2cscn2)CC1	105.7
COCCN(Cc1ccc(C)o1)C(=O)Nc1nnc(C(F)F)s1	-29.25
O=C(CCC(F)(F)F)NCC1CCCS1 (stereo not given)	-25.1
CC(C)(C)c1ncc(C(=O)N2CCC(N3CCSCC3)CC2)c(O)n1	-20.12

SMILES	Percent Effect [%]
c1csc(N2CCN(Cc3cc4n(n3)CCNC4)CC2)n1	-2.451
Cc1cccc(C)c1OC1CN(C(=O)C2CCN(C(=O)N(C)C)CC2)C1	-8.295
CNc1nc2c(c(C(=O)N3CCCC3)n1)CN(C(=O)c1cccs1)CC2	93.6
N#Cc1cccnc1NCc1ccc(S(=O)(=O)NC2CC2)cc1	-3.149
O=C(c1ccc(Cl)s1)N1CC(c2nc(-c3ccc[nH]c3=O)no2)C1	-1.237
CC1CN(C(=O)CN(Cc2ccccc2)C2CC2)CCO1 (stereo not given)	126.4
O=C(NCCc1ccc(Cl)s1)NCc1nnc2n1CCC2	3.587
O=C(C1CCCC1)N1CCCC(c2cccc(-n3ccnc3)n2)C1 (stereo not given)	109.1
CCc1nnc2n1CCN(C(=O)c1ccccc1OCC1CC1)C2	-2.361
Cc1ccc(C)c(OC(C)C(=O)NCc2cccnc2)c1 (stereo not given)	-19.9
CCn1ncc2c1CCCC2NCc1cccc2c1OCCO2 (stereo not given)	5.32
CCc1nc(N2CCN(Cc3ncccc3C)CC2)c2cnn(C)c2n1	1.339
O=C(CC1CC1)NC1CCc2c(ccc(=O)n2CC2CC2)C1 (stereo not given)	-16.88
Cc1c(C(=O)NCCCS(C)(=O)=O)cccc1-c1ccccn1	78.39
COc1ccc(C(=O)NCCNC(=O)c2cncnc2C)cc1	-1.399
O=C(O)C(F)(F)F.O=C(c1ccccn1)N1CCC2(CCCN(c3nncs3)C2)C1 (stereo not given)	-19.65
COc1c(C2CCCN2C(=O)c2ccc(Cl)o2)c(C)nn1C (stereo not given)	6.578
Cc1ccc(C(CNC(=O)NCc2cc[nH]n2)N2CCOCC2)o1 (stereo not given)	-7.152
Cc1nc(CN2CCc3ncnc(C4CC4)c3CC2)cs1.O=C(O)C(F)(F)F	-1.319
CC(c1ccc(C(F)(F)F)cc1)N1CCN(CCS(C)(=O)=O)CC1 (stereo not given)	-14.82
O=C(NCCN1CCOCC1)c1cc(-c2ccccc2Cl)[nH]n1	0.5934
Cc1noc(C2CCN(C(=O)CCc3nccs3)CC2)n1	4.096
O=C(Cc1ccccc1)N1Cc2nccn2CC(CN2CCCC2)C1.O=C(O)C(F)(F)F (stereo not given)	14.72
CNC(=O)C1CCN(C(=O)NCc2ccc(-c3ccn[nH]3)cc2)CC1	139.8
CCS(=O)(=O)N1CC[C@H]2OCC[C@@]2(C(=O)NC)C1	-10.89
Cc1ccc(CN2CCCC3(CCCC(=O)N3)C2)s1.O=C(O)C(F)(F)F (stereo not given)	-10.23
CCC[C@@H]1CN(C(=O)c2c(F)ccc(OC)c2F)C[C@H]1C(=O)O	-8.772

SMILES	Percent Effect [%]
COc1cccc(CNC(=O)CN2CCCCC2Cn2cccn2)c1 (stereo not given)	0.3805
Cc1ccc(C(=O)N2CCn3cc(CN4CCCCC4)nc3C2)o1.O=C(O)C(F)(F)F	18.27
CN(C)c1nccc(N(C)Cc2ncnn2C)n1	4.507
CCn1cnnc1CNC(=O)NCC(C(C)C)N1CCC(C)CC1 (stereo not given)	-9.877
COc1ccc(Cl)cc1C(=O)N1C[C@@H](NC(=O)N(C)C)[C@H](C(C)C)C1	96.11
CCN(CC)CCNC(=O)CCc1c(C)nn(-c2ccccc2Br)c1C	111.1
O=C(CCCn1ccnc1)NC1CCCN(c2ccccc2Cl)C1 (stereo not given)	86.14
CSCC(=O)N[C@H]1CN(Cc2c(C)noc2C)C[C@@H]1C(C)C	-1.777
O=C(NS(=O)(=O)c1cnn(-c2ccccc2F)c1)c1ccoc1	8.506
CCC(NC(=O)c1ccco1)c1ccccc1OCC(=O)N1CCCC1 (stereo not given)	7.206
Cc1nc2c(c(C)c1CC(=O)NCc1ccco1)c(=O)[nH]n2C	144
COCCn1c(=O)n(C)c(=O)c2ccc(C3CCC(CN)CC3)nc21.Cl (stereo not given)	114.4
Cc1ccc(O)c(CNC2CCc3nc(C)nn3C2)n1 (stereo not given)	92.84
c1cncc(COCC2CNCc3nccn3C2)c1 (stereo not given)	6.541
Fc1cccc(N2CCOC3(CCCN(c4cnccn4)C3)C2)c1 (stereo not given)	11.27
CCN1C(=O)CC[C@@H]2[C@H]1CCN2S(=O)(=O)c1cccs1	2.968
COc1ccccc1N1CC(NC(=O)c2cc(C(C)C)nn2C)CC1=O (stereo not given)	186.5
N#Cc1ccc(OCCN2CCc3c(ncn3C3CC3)C2)cc1	2.68
Cc1cc(C)nc(CN(C)c2nc(C3CCCC3)nc3c2cnn3C)c1	180.1
Cc1ccc(C)c(CC(=O)NC2CCCS(=O)(=O)C2)c1 (stereo not given)	-8.397
CCNC(=O)N(C)C1CCCc2nc(C)sc21 (stereo not given)	9.089
COCCOC1CCN(C(C(=O)O)c2ccc(OC)c(F)c2)CC1 (stereo not given)	107.6
Cc1nc(C)c(CC(=O)NCc2ccc(F)cc2F)s1	12.14
COc1cc(N2CC3(CCN(c4ncccn4)C3)C2)ncn1	-18.99
